Results from ChEMBL document CHEMBL3988442, “University of Dundee, Small-Polar-MMV Screening Library” (2021).
Among all 48,000 compounds or so, about 13,000 (27%) showed an effect of 50% or more. The list shows a part of the results.

These compounds were tested on Wolbachia pipientis (assay: Anti-Wolbachia Cell-Based Screen). Conditions: 5 µM.
Assay type: functional
Set-up: scale not given: in the data most compounds retested in dose-response had high values

Row | Structure (SMILES) | Percent Effect
1 | O=C(c1ccc(C(F)(F)F)nc1)N1CCCC(n2cncn2)C1 (centres undefined) | -5.926%
2 | CN(Cc1n[nH]c2c1CCCC2)C(=O)c1cccc(CCC(C)(C)O)c1 | -30.85%
3 | O=C(N1CCCC1)N1CCCC2(CCN(c3ccsc3)C2=O)C1 (centres undefined) | -11.99%
4 | Cc1n[nH]cc1C(=O)N1CCCC(c2cccc(-n3ccnc3)n2)C1 (centres undefined) | 117.2%
5 | COc1ccc(CNC(=O)N2CCC(Cc3cnn(C)c3)C2)cc1C (centres undefined) | -1.04%
6 | COc1ccc(C2CC(=O)Nc3c2nc2n3CCCC2)cc1O (centres undefined) | 0.05289%
7 | Cc1nc(N2CCCC(C)C2)nc2cc(S(C)(=O)=O)ccc12 (centres undefined) | -6.696%
8 | O=C(CNc1ccc(F)cc1OCC(F)(F)F)NCC(F)(F)F | -7.353%
9 | CCO[C@H]1CC[C@H]2[C@@H]1OCCN2C(=O)COc1ccccc1 | 94.92%
10 | O=C(CN1CCCc2sccc2C1=O)NC1CCc2nccn2C1 (centres undefined) | 7.867%
11 | CN(C)CC1CN(c2ncnc3[nH]ccc23)CCO1 (centres undefined) | 4.502%
12 | O=C(NCc1cc2n(n1)CCCNC2)C1(c2ccccc2)CCCCC1 | 0.555%
13 | c1cnnc(N2CCCC2CNc2ncnc3ccccc23)c1 (centres undefined) | 0.08494%
14 | O=C(c1cnccn1)N1CCCC(Cn2cc(C3CC3)nn2)C1 (centres undefined) | -22.35%
15 | Cc1ccc(CSc2nc(N)cc(NCCC(N)=O)n2)cc1 | -9.969%
16 | O=C(NCCN1CCC(c2cccs2)CC1)c1ccccc1C(F)(F)F | 6.812%
17 | O=S(=O)(Nc1cnc(N2CCCC2)nc1)c1ccc(OC(F)(F)F)cc1 | 113.1%
18 | O=C(Nc1cnn(-c2ccccc2Cl)c1)N[C@@H]1C=C[C@H](CO)C1 | -14.17%
19 | Cc1cn([C@@H]2CC3(CCNCC3)OC[C@@]2(C)O)c(=O)[nH]c1=O | 120.3%
20 | COCCc1nc(CN2CC(C)(c3ccccc3)CCC2=O)no1 (centres undefined) | -5.62%
21 | CC(C)n1cnc2c1C(C(=O)N1CCCC1)N(CC1CC1)CC2.O=C(O)C(F)(F)F (centres undefined) | 12.69%
22 | CCOc1ccnc(N2CCN(C(=O)C(C)(C)C#N)CC2)n1 | 0.4658%

Row | Structure (SMILES) | Percent Effect
23 | CCOc1cc(/C=C/c2ncc(C(=O)O)s2)cc(Br)c1OC | 120.5%
24 | COc1ccccc1CC1CCCN(CC(=O)NC2CC2)C1 (centres undefined) | 10.43%
25 | Cc1cc(C)n(NC(=O)c2ccccc2F)c(=O)c1 | 67.62%
26 | Cc1nc2ccccc2nc1CN1CCCC1c1c(C)nn(C)c1C (centres undefined) | 2.386%
27 | CCc1cc(NCCc2ccc(O)cc2)n2nccc2n1 | 12.11%
28 | O=C(NCCN1CCOCC1)c1cc(-c2ccccc2Cl)[nH]n1 | 0.5934%
29 | CC(C)Cc1nnc(SCC(=O)O)n1-c1ccc(F)cc1F | 1.309%
30 | COc1cccc2c1OCC(C(=O)NC1CCN(S(C)(=O)=O)CC1)C2 (centres undefined) | 11.83%
31 | CC(C)Cn1cnc(S(=O)(=O)NCCc2nnc3ccccn23)c1 | 8.202%
32 | COc1ccccc1CC(C)N(C)S(C)(=O)=O (centres undefined) | 9.665%
33 | Cc1ccc(-n2cc(C)cn2)c(NC(=O)NC2(C)CCOC2)c1 (centres undefined) | 1.139%
34 | Cc1ccc(C(=O)N2CCC(O)(CN3CCc4ccccc4C3)C2)s1 (centres undefined) | 99.66%
35 | CN(Cc1nnc(C2CC2)n1C)C1CCN(Cc2ccc(F)cc2)C1 (centres undefined) | 5.91%
36 | CN(CC(=O)NCCC#N)C(c1ccccc1)c1ccc(F)cc1 (centres undefined) | 2.68%
37 | CCC(C)CNc1ccc2oc(COC)nc2c1 (centres undefined) | -9.605%
38 | Cc1ccsc1-c1cc(C(=O)O)cc(S(=O)(=O)NCc2ccccn2)c1 | -12.11%
39 | CN(c1ccccc1C(=O)O)S(=O)(=O)c1cccc2cccnc12 | -35.11%
40 | O=C1Nc2ccccc2CN(C/C=C/c2ccccc2)C12CCNC2 (centres undefined) | 116.1%
41 | CNC(=O)COC1COC2(CCN(Cc3cccnc3)CC2)C1.O=C(O)C(F)(F)F (centres undefined) | 120%
42 | Cc1nc(CC(=O)N2CCc3nc(-c4cnccn4)nc(O)c3C2)cs1 | 88.77%
43 | CCc1csc(NC(=O)NCc2ccccn2)n1 | -8.56%
44 | CN1CCOC(CNCc2coc(-c3ccccc3Cl)n2)C1 (centres undefined) | 105.3%

Row | Structure (SMILES) | Percent Effect
45 | CCOc1no[n+]([O-])c1-c1ccccc1 | 142.4%
46 | COC(=O)c1ccc(NC(=O)NC2CCc3[nH]ncc3C2)cc1 (centres undefined) | -3.404%
47 | Cc1ccc(-c2nnc(CNC(=O)c3cccnc3)o2)cn1 | 101.6%
48 | CC(C)NC(=O)NCc1cc(-c2cccc(Cl)c2)nn1C | 128.3%
49 | CCn1cc(CN2CCc3nc(N4CCOCC4)nc(O)c3CC2)cn1 | -4.464%
50 | COCc1nc(N(C)C/C=C/c2ccccc2)c2cnn(C)c2n1 | -13.22%
51 | COc1ccccc1OCc1cc(C(=O)N2CC=CC2C(C)C)n[nH]1 (centres undefined) | -7.003%
52 | CN(Cc1cccc(CCN)c1)Cc1cccc2ncccc12 | 97.29%
53 | Cc1cc(C2CCCN(Cc3cccnc3)C2)n[nH]1 (centres undefined) | -3.647%
54 | O=C(O)c1cc(-c2cc[nH]n2)cc(S(=O)(=O)N2CCCCCC2)c1 | 5.373%
55 | Cc1cc(C(=O)N2CCc3nnc(N)cc3C2)c(C)n1C1CC1 | 6.232%
56 | COC(=O)Nc1ccc(CNc2cncc(-n3cccn3)n2)cc1 | 97.69%
57 | Cc1ccccc1NS(=O)(=O)c1ccc(C(=O)O)cc1F | 0.9629%
58 | CN(C)c1ncc2c(n1)C1(CCN(Cc3ccccc3F)C1)COC2.O=C(O)C(F)(F)F (centres undefined) | -3.722%
59 | CC(C)(C)CN[C@@H]1CO[C@H](CNC(=O)c2ccncc2)[C@H]1O | -9.96%
60 | CC(C)(C)C(=O)NCCNCc1ccc(Cl)c2cccnc12 | -7.376%
61 | COc1cc(CNC2CCN(c3ccccc3)C2)cc(OC)c1OC (centres undefined) | 0.4794%
62 | Cc1ccccc1C1(O)CCN(C(=O)CCc2cn3ccccc3n2)C1 (centres undefined) | -1.584%
63 | CCc1nnc(CN(C)c2nc(C(C)C)nc3c2cnn3C)o1 | -14.59%
64 | O=C(c1cccnc1)N1C[C@@H]2OCC(=O)N(Cc3cccnc3)[C@@H]2C1 | -21.42%
